The values that follow come from PubChem BioAssay.

Assay [1] is described as follows: small molecules captured by biotinylated probe aFSTL3 – biochemical, small-molecule microarray, fluorescence 635/667, stem cell growth factor project, primary screen (AID 1064).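 Further: measures binding of the biotinylated anti-FSTL3 antibody to printed compounds.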 As to conditions: higher = more signal.
Assay [2] in a line: binders from COS7 lysate, DM2A8 probe, primary screen, torsin A project, cell lysate, small-molecule microarray, fluorescence 635/667 (AID 1065). The conditions noted are these: higher = more signal, COS7 lysate expressing mutant human TOR1A.
Assay [3] is described as follows: small molecules captured by biotinylated probe aFGF2 – biochemical, small-molecule microarray, fluorescence 635/667, stem cell growth factor project, primary screen (AID 1067).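 Further: measures binding of biotinylated aFGF2 protein to printed compounds on slides; z-score merges feature fluorescence and signal-to-noise across triplicate slides.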 As to conditions: higher = more signal.
Assay [4] in a line: small molecules captured by biotinylated probe aFGF10 – biochemical, small-molecule microarray, fluorescence 635/667, stem cell growth factor project, primary screen (AID 1071).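 Further: score merges 667 nm spot intensity and signal to noise from triplicate slides.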 The conditions noted are these: higher = more signal.
For assay [5], the target named is Neurogenic locus notch homolog protein 2 (Homo sapiens) (UniProt Q04721). Briefly: small molecules binding Notch2 protein – biochemical, small-molecule microarray, 635 nm fluorescence, stem cell growth factors, primary screen (AID 1073). As to conditions: higher = more signal.
Assay [6] addresses Pro-neuregulin-1, membrane-bound isoform (Homo sapiens) (UniProt Q02297). Briefly: small molecules binding neuregulin-1 protein – biochemical, small-molecule microarray, fluorescence 635/667, psychiatric disease protein project, primary screen (AID 1075).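 Further: score combines 667 nm spot fluorescence with signal to noise.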 The conditions noted are these: NRG1 binding, 635 nm fluorescence, higher = more signal.
The subject of assay [7] is Neuregulin-1 EGF-like domain. The assay is described as follows: small molecules binding NRG1 EGF domain – biochemical, small-molecule microarray, 635 nm fluorescence, primary screen (AID 1081).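 Further: binding of the protein to compounds printed on small-molecule microarray slides.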 As to conditions: higher = more signal.
A short description of assay [8]: FRG1 expression reporter modulators in myotubes – cell-based, C2C12 myotubes, firefly/Renilla luciferase, luminescence, FRG1 inhibition for FSHD, primary screen (AID 1084). The conditions noted are these: FRG1 promoter luciferase, higher = more signal, called active from +8 up or from −8 down.
Assay [9] in a line: small molecules captured by biotinylated probe aFST – biochemical, small-molecule microarray, fluorescence 635/667, stem cell growth factor project, primary screen (AID 1086).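 Further: score merges 667 nm fluorescence with signal-to-noise of each printed compound spot.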 The conditions noted are these: higher = more signal.
Assay [10] is described as follows: binders of probe aHhip on microarray, primary screen, stem cell growth factor project, biochemical, small-molecule microarray, fluorescence 635/667 (AID 1087).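 Further: score merges spot fluorescence at 667nm with spot signal to noise ratio.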 As to conditions: higher = more signal.
The subject of assay [11] is PRMT1 (protein arginine N-methyltransferase 1). Briefly: small molecules binding arginine methyltransferase PRMT1 – biochemical, small-molecule microarray, 635 nm fluorescence, primary screen (AID 1088).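 Further: binding of Prmt1 protein to compounds spotted on small-molecule microarray slides.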 The conditions noted are these: higher = more signal.
Assay [12] can be described thus: growth effects on S. cerevisiae YJM789 – YJM789 clinical isolate, OD600, 24 h, basal, primary screen (AID 1089).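 Further: growth of clinical yeast isolate S. cerevisiae YJM 789 seeded 1000 cells per well; test concentration not given here.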 As to conditions: higher = more signal, called active from +8 up or from −8 down.
Assay [13] in a line: S. pombe growth modifiers, basal conditions – strain 972, OD600, 24 h, no modulator, primary screen (AID 1090).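 Further: basal condition with compound alone and no growth modifier present; test concentration not given here.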 As to conditions: S. pombe 972 growth, higher = more signal, called active from +8 up or from −8 down.
The nature of assay [14]: budding yeast growth modifiers under rapamycin – strain BY4716, OD600, 96 h, primary screen (AID 1091). Further: test concentration not given here. As to conditions: S. cerevisiae BY4716 + rapamycin, higher = more signal, called active from +8 up or from −8 down.
Assay [15] has as its target Torsin-1A-interacting protein 2 (Homo sapiens) (UniProt Q8NFQ8). The assay is described as follows: small molecules binding lysate-expressed LULL1 – cell lysate, human LULL1 lysate, 635/667 nm fluorescence, primary screen (AID 1092).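 Further: probe is lysate of COS7 cells overexpressing human LULL1; score merges per-feature 667 nm fluorescence with signal-to-noise.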 The conditions noted are these: small-molecule microarray, hLULL1 lysate binding, 635 nm fluorescence; higher = more signal.
A short description of assay [16]: optical density change of DRC41 E. coli – strain DRC41, OD650, 24 h, E. coli filamentation project, primary screen (AID 1093).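 Further: MC1000 strain lacking acrAB efflux and sulA so SOS filamentation is blocked; test concentration not given here.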 As to conditions: E. coli DRC41 growth, higher = more signal, called active from +8 up or from −8 down.
A short description of assay [17]: probe aLefty2 binding to arrayed compounds – biochemical, biotinylated probe, 635/667 nm fluorescence, primary screen (AID 1094).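 Further: score merges spot fluorescence near 667 nm with spot signal-to-noise ratio.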 The conditions noted are these: small-molecule microarray, higher = more signal.
The subject of assay [18] is Noggin (protein binding on small-molecule microarray). The assay is described as follows: small molecules binding Noggin protein – biochemical, 635/667 nm fluorescence, primary screen (AID 1095).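 Further: score merges 667 nm feature fluorescence with signal to noise over triplicate slides.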 As to conditions: 635 nm fluorescence, higher = more signal.
Assay [19] has as its target Neurogenic locus notch homolog protein 3 (Homo sapiens) (UniProt Q9UM47). The assay is described as follows: small molecules binding NOTCH3 protein – biochemical, 635/667 nm fluorescence, primary screen (AID 1096). As to conditions: small-molecule microarray, 635 nm fluorescence, higher = more signal.
Assay [20] is described as follows: probe aEGFR binding to arrayed compounds – biochemical, biotinylated probe, 635/667 nm fluorescence, primary screen (AID 1097).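 Further: probe is a biotinylated anti-EGFR antibody binding compounds printed on slides; score combines fluorescence near 667 nm and signal to noise of each spot.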 As to conditions: small-molecule microarray, higher = more signal.

Activity calls are given as the source filed them.

Sequence of Torsin-1A-interacting protein 2 (Homo sapiens) (Q8NFQ8 whole entry, looked up): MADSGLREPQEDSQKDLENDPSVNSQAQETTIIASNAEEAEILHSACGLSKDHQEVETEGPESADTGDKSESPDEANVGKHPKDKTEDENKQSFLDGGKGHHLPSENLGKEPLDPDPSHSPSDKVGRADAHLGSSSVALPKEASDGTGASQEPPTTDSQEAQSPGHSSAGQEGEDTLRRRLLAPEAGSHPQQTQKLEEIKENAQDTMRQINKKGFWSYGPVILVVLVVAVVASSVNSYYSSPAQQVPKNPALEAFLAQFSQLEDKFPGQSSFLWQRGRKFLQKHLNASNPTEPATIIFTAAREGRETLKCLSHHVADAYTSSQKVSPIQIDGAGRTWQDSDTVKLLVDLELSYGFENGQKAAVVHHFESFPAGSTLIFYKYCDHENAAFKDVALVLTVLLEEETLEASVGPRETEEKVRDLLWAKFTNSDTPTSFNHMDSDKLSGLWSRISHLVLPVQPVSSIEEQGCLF
Sequence of Pro-neuregulin-1, membrane-bound isoform (Homo sapiens) (Q02297 whole entry, looked up, the tested form may be a part, canonical isoform): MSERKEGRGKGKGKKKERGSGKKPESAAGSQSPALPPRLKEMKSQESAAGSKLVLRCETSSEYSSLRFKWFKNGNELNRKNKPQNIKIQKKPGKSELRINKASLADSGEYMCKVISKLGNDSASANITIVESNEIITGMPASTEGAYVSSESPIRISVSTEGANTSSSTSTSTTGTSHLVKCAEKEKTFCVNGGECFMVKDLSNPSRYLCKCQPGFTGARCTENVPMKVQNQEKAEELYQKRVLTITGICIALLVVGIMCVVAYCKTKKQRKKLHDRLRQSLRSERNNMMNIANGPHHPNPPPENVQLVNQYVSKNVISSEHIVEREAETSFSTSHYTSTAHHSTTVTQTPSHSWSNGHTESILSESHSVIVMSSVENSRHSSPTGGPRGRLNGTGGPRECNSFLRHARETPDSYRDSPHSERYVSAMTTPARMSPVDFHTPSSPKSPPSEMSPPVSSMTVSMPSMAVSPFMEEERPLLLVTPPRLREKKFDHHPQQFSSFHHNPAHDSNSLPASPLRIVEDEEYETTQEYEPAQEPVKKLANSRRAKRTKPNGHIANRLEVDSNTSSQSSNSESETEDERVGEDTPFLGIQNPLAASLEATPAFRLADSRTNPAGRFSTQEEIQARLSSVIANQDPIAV
Sequence of Neurogenic locus notch homolog protein 2 (Homo sapiens) (Q04721 whole entry, looked up, canonical isoform): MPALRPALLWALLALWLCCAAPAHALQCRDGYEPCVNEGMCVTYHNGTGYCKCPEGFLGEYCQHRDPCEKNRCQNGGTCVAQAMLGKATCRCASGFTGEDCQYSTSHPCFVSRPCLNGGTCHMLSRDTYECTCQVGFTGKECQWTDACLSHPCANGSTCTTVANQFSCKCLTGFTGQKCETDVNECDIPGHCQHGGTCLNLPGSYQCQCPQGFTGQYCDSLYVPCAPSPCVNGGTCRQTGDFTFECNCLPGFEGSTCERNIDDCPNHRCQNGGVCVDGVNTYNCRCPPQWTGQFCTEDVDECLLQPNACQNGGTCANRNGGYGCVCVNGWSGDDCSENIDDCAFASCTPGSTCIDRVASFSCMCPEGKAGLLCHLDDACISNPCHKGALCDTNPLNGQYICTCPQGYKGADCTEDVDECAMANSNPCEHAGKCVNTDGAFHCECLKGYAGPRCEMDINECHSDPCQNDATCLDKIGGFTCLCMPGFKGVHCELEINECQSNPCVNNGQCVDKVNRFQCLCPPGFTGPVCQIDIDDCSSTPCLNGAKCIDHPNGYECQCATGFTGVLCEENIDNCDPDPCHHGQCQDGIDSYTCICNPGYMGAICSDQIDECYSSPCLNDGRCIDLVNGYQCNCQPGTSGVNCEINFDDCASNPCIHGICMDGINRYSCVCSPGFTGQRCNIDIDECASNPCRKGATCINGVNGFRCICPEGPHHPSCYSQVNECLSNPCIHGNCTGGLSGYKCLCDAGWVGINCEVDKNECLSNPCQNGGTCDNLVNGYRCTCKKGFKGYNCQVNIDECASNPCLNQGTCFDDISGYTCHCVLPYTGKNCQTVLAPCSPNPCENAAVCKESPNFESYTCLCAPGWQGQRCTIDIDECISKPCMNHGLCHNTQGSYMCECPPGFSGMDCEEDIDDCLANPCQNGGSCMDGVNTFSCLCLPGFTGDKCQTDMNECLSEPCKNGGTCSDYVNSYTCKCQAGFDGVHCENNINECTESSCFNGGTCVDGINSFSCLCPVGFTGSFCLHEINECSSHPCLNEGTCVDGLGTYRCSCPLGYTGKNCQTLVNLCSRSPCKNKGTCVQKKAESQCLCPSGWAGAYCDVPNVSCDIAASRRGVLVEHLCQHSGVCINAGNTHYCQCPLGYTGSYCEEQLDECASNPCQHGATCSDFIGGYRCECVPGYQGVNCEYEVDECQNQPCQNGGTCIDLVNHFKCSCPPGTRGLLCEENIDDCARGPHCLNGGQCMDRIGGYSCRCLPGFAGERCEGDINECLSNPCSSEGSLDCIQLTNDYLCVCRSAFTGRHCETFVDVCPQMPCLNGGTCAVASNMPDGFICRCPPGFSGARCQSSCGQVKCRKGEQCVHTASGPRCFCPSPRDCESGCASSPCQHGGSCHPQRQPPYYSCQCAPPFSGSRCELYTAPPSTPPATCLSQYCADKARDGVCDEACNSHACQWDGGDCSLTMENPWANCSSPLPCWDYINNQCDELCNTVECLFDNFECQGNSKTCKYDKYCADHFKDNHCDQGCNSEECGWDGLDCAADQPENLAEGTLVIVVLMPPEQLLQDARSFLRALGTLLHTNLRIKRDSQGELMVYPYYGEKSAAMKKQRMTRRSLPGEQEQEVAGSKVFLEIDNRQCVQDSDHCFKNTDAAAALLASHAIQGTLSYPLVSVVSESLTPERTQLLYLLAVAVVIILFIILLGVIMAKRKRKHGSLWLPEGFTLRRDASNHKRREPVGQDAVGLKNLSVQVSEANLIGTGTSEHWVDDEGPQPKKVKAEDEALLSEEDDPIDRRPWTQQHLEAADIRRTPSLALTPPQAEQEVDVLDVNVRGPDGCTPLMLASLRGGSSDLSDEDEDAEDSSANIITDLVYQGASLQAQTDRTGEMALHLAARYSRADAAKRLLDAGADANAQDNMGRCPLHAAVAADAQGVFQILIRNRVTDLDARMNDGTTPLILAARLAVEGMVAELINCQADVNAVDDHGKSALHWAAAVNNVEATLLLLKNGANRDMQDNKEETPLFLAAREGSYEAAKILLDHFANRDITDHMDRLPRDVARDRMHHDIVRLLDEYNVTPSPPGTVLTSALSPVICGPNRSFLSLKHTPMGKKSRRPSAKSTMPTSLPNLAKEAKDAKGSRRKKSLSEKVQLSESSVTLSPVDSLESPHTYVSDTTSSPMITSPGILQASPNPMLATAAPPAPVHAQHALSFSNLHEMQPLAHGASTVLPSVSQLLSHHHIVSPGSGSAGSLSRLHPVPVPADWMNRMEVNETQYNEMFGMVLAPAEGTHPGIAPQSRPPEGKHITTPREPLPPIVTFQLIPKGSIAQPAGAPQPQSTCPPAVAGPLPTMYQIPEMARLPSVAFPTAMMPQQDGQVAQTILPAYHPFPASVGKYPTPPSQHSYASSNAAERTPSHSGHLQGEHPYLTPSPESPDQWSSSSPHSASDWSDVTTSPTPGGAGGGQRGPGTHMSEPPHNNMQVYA

`CCCC=C(CCC)[C@@H](NC(=O)c1ccc(-c2ccccc2)cc1)c1ccc(C(=O)OC)cc1`: the composite z-score was 0.0763 in assay [1]; -0.719 in assay [2]; 0.0827 in assay [3]; 0.0375 in assay [4]; 1.51 in [5]; 0.746 in assay [6]. For the same compound, the composite z-score in assay [7] was determined as 0.824; in assay [9], 0.801; in assay [10], 1.81; in assay [11] it was 0.665; in assay [15], 3.33; in assay [17] it was 0.0997. Also, the results for the composite z-score in assay [18], in assay [19] and in assay [20] were 0.0811, 1.07 and -0.022, respectively. Moreover, the z-score was 0.348 (inactive) in assay [8]; 0.806 (inactive) in assay [12]; 1.77 (inactive) in [13]; 1.93 (inactive) in assay [14]; -0.665 (inactive) in assay [16].

Take `CCN1C(=O)[C@H]2[C@H]3[C@H](O)[C@H](O)CC(=NOC[C@@H](C)[C@H](OCc4ccccc4)C(C)C)[C@@H]3CC[C@H]2C1=O`: the composite z-score in [1] was -0.468; in assay [2], 1.28; in assay [3], -0.128; in assay [4], 0.523; in [5], 0.399; in assay [6], 1.24. Also, the composite z-score is 0.221 in [7]; 0.0662 in assay [9]; -0.169 in [10]; 0.607 in assay [11]; 0.8 in assay [15]; -0.145 in assay [17]. In addition, the composite z-score in assay [18] was 0.355; in assay [19], 0.457; in [20], -0.0936. In addition, the z-score in assay [8] was 0.199 (inactive); in assay [12], -1.05 (inactive); in assay [13] it was -4.13 (inactive); in assay [14] it was -0.673 (inactive); in [16], 0.568 (inactive).

Regarding `CCN1C(=O)[C@H]2[C@H]3[C@H](O)[C@H](O)CC(=NO[C@@H]4O[C@H](CO)[C@@H](O)[C@H](O)[C@H]4O)[C@@H]3CC[C@H]2C1=O`, the composite z-score in assay [1] is -0.0837; in [2], 0.0566; in assay [3] it was -0.211; in assay [4], -0.078; in assay [5], -1.21; in [6], 0.485. Besides, the composite z-score in assay [7] is -1.11; in assay [9], -0.402; in assay [10], 0.354; in [11], -0.685; in assay [15], -1.12; in assay [17], -0.132. Moreover, the figures for the composite z-score in assay [18], in assay [19] and in assay [20] were -0.103, -0.389 and -0.19, respectively. Moreover, the z-score was 0.183 (inactive) in [8]; -0.58 (inactive) in [12]; -0.599 (inactive) in [13]; -0.849 (inactive) in [14]; 0.103 (inactive) in assay [16].

Consider `Cc1ccc(S[C@]2(C(=O)NCC(F)(F)F)CC(=O)N(Cc3ccccc3Cl)[C@@H]2c2ccc(CO)cc2I)cc1`, for which the composite z-score in [1] is 0.647; in assay [2] it was -0.193; in [3], -0.122; in [4], 0.494; in assay [5] it was -1.23; in assay [6] it was 2.01. The composite z-score in [7] was 1.21; in [9], -0.611; in [10], -0.284; in [11], 1.33; in assay [15], 2.34; in assay [17] it was -0.0998. Moreover, the composite z-score is -1.07 in [18], -0.573 in assay [19] and -0.284 in [20]. Besides, the z-score in assay [8] is -1.13 (inactive); in [12] it was 0.294 (inactive); in assay [13], -3.18 (inactive); in assay [14] it was 1.06 (inactive); in assay [16] it was 0.492 (inactive).

As to `COc1ccc([Si](C)(C)[C@@H]2[C@@H](CCO)O[C@]3(C(=O)N(Cc4ccc(NC(C)=O)cc4)c4ccccc43)[C@H]2C)cc1`, the composite z-score in [1] is -0.189; in [2], 1.05; in [3], -0.0049; in assay [4], 1.18; in [5], 1.47; in assay [6], 1.66. Also, the composite z-score in assay [7] worked out at 1.24; in assay [9], 0.17; in assay [10] it was 0.0373; in assay [11] it was 1.55; in assay [15] it was 2.7; in assay [17], 0.0325. The composite z-score worked out at 1.48 in [18], 0.949 in assay [19] and 0.492 in [20]. Further, the z-score in assay [8] is -4.04 (inactive); in assay [12], 2.99 (inactive); in [13] it was 0.282 (inactive); in assay [14], 34.6 (active); in assay [16], 1.44 (inactive).
